Shown are actives, neighbours in structure and some others; about 10% of the full set was active somewhere.
CtBP-E1A blk = CtBP/E1A binding inhibition; activity change, % (no concentration beside the values); 0.49% of 340,000 active; AlphaScreen GST-E1A/His-CtBP binding, 1536-well; hits give low values; in the data active = activity change below about -65%; inconclusive = mostly about -30% to -63%; also: % is scaled to controls: 0 for no effect and ±100 for the full control effect
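Steps: dispense buffer (Tris pH 8.0, NaCl 300 mM, TCEP 1 mM, BSA, Tween 20); add 5X protein mix (GST-E1A, His-CtBP, 125 nM each); pin 23 nL compound; 2 h at 37 °C, dark; add 5X beads (50 ug/mL); 1 h; read.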
G9a block = inhibitors of human histone lysine methyltransferase G9a. Q96KQ7. G9a H3K9 monomethylation, AlphaScreen, 2 h. Potency, µM (top dose mostly 102 µM), without a hit: at the top dose activity, negative = inhibition, hits mostly inhibitors. 8.8% of 350,000 active; also: potency is read from the fitted curve at half-maximal effect; % is scaled to controls: 0 for no effect and ±100 for the full control effect; nearly all actives have a fitted effect of over 75% in size
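Signal arises when biotinylated H3K9 peptide, once monomethylated, bridges streptavidin donor and antibody-captured acceptor beads. Enzyme at 20 nM was preincubated 15 min with test compounds; peptide 500 nM and SAM 20 uM then reacted for 2 h.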
JMJD2A Tudor inh = JMJD2A Tudor domain (human) inhibition. AlphaScreen JMJD2A-Tudor / H3K4me3 peptide binding. Potency, µM (series often up to 114 µM), for inactives: top-dose activity change, negative = inhibition, most hits filed as inhibitors. 4.4% of 390,000 active; also: potency is read from the fitted curve at half-maximal effect; % is scaled to controls: 0 for no effect and ±100 for the full control effect; nearly all actives have a fitted effect of over 50% in size
HP1b binding inh = inhibitors of HP1-beta chromodomain binding to methylated histone tails; P83916; AlphaScreen HP1-beta / biotin-H3K9me3 peptide binding; Potency, µM (doses to about 114 µM), for inactives: at the highest dose activity change, negative = inhibition, usual class: inhibitors; 0.56% of 390,000 active; AID 540317; also: potency is read from the fitted curve at half-maximal effect; nearly all actives have a fitted effect of over 70% in size
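Compound inhibition of the preformed complex between 50 nM HP1-beta and 50 nM biotinylated H3K9me3 peptide was read by AlphaScreen. Buffer was PBS pH 7.4 with 0.01% Tween-20. Incubations ran 30 min at room temperature, with 10 ug/mL donor/acceptor beads.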
Six1-Eya2 inh = blocks human Six1 binding to Eya2; AlphaScreen GST-Six1/His-Eya2 binding, biochemical; hits give low values; activity change, % (no concentration beside the values); 0.56% of 360,000 active; AID 651725; in the data active = activity change below about -65%; inconclusive = mostly about -30% to -63%; also: % is scaled to controls: 0 for no effect and ±100 for the full control effect
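GST-Six1 + His-Eya2 (5X stock: 250/500 nM); Tris pH 8.0, 300 mM NaCl, 0.05% BSA, 0.02% Tween 20; GSH donor/Ni acceptor beads; 1 h 37 °C dark; AlphaScreen readout.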
BAZ2B inh = BAZ2B (human) inhibition; Q9UIF8; AlphaScreen BAZ2B-H3K14Ac peptide displacement; Potency, µM (top dose mostly 114 µM), for the others: at the highest dose activity change, negative = inhibition, actives largely listed as inhibitors; 4.4% of 360,000 active; also: potency is read from the fitted curve at half-maximal effect; % is scaled to controls: 0 for no effect and ±100 for the full control effect; nearly all actives have a fitted effect of over 60% in size
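Compounds, titrated to a top concentration of 110 uM, were incubated 30 min at room temperature with preformed BAZ2B/acetyl-K14 H3 peptide complex (50 nM each). Proximity signal was measured by AlphaScreen after 20 min with beads.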
An asterisk follows results filed as active; ? = inconclusive; / = no result shown; [ ] = another dose, or the depositor's remark. Unless noted, calls follow the shape of the dose curve; as a rule, active = well fitted inhibition curve with a large enough effect; inconclusive = small, poorly fitted or top-dose-only effect; inactive = no such curve, though single readings can be large or run the other way.

SMILES	CtBP-E1A blk	G9a block	JMJD2A Tudor inh	HP1b binding inh	Six1-Eya2 inh	BAZ2B inh
COc1ccc(C(=O)Nc2nnc(SCc3cc(=O)c4cc(C)ccc4[nH]3)s2)cc1OC	/	-29%[59 µM]	-26%	28%[57 µM]	/	3%
CCN(CC)Cc1cc(Nc2c3ccccc3nc3c4ccccc4n(C)c23)cc(CN(CC)CC)c1O	-1	/	45µM*	?	?	/
COc1ccc(C(C(=O)Nc2ccc(F)cc2)N2CCN(c3cccc(C(F)(F)F)n3)CC2)cc1 (stereo not given)	-2	/	/	/	-2	/
COC(=O)C1CCC(=S)N1C(=O)c1ccccc1 (stereo not given)	/	45µM*	-1%	42%	0	-30%
Cc1ccc(-n2ncc(C(=O)Nc3cc(Cl)ccc3Cl)c2C2CCNCC2)cc1	-24	45µM*	?	11%	?	-10%
CCCC(=O)N1CCC1(C)C(=O)NCc1ccccc1SC (stereo not given)	2	/	/	/	6	/
CCCCN(CC)C(=S)Nc1ccc2nc(N3CCN(C)CC3)cc(C)c2c1	/	40µM*	?	-1%[57 µM]	-8	?
O=C(c1cccc(F)c1)N1CCC[C@@]2(CCN(c3ccncc3)C2)C1	/	1%[12.7 µM]	/	/	/	/
Cc1ccc(S(=O)(=O)C/N=C(/NC(=S)N(c2ccccc2)c2ccccc2)c2ccccc2)cc1	3	10µM*	?	9%	-3	14%
O=c1[nH]nc(Cc2ccccc2)c2ccccc12	1	-4%[59 µM]	-4%	20%	-1	7%
O=C(CNCC1CCCCC1)Nc1ccc(OC(F)(F)F)cc1	-1	8.9µM*	3.5µM*	-25%	8	50µM*
N#CCCN(C(=O)CSc1nc2ccccc2c(=O)[nH]1)c1ccc(F)cc1	6	/	-10%	46%	-2	/
O=C(O)c1cccc(NC(=S)NCc2ccccc2)c1	11	-27%	-20%	13%	-6	-17%
CCCCNC(=O)C1(C)CCCCN1C(=O)c1c(C)noc1C (stereo not given)	10	/	/	/	3	/
CC(=O)c1ccc(N2Cc3ccccc3/C2=N\C(=O)Nc2ccccc2)cc1	-2	9%	-17%	22%	-2	11%
CSc1cccc(NC(=O)COC(=O)c2ccccn2)c1	/	-5%[2.33 µM]	-10%	61%	4	?
CCOc1ccc(/C=C\c2nc(O)c([N+](=O)[O-])c(=O)[nH]2)cc1OCC	0	?	11%	14%	-1	-15%
CCCc1cc(-c2n[nH]c(=S)n2C(C)c2ccccc2)cs1 (stereo not given)	-5	?	-31%	-4%	-1	-36%
O=C(Nc1ncccc1O)c1cccc(S(=O)(=O)N2CCN(c3ccc(F)cc3)CC2)c1	-1	79µM*	-32%	7%	-13	-17%
COc1ccc(-c2noc(-c3ccc(NC4CCCC4)c([N+](=O)[O-])c3)n2)cc1	/	?	-8%	58%	/	-32%
O=[N+]([O-])c1ccc(N=Nc2ccc(O)c3ccccc23)cc1	-70*	/	3.2µM*	7.9µM*	?	/
O=c1c2c3c(sc2n(CCN2CCCC2)c(=O)n1Cc1ccco1)CCCCC3	-29	3%	79µM*	?	-19	-35%
Cc1ccc(CCNC(=O)CCn2nc(-c3ccc(C)cc3)ccc2=O)cc1	/	8%[59 µM]	-14%	49%	/	28%
O=C(Nc1ccc(N2CCCCC2)cc1)c1cccnc1Cl	0	50µM*	-24%	27%	0	-31%
CN(C)c1ccc(NC(=O)N2CCOCC2)cc1	-9	4µM*	?	-12%	-6	?
SMILES	CtBP-E1A blk	G9a block	JMJD2A Tudor inh	HP1b binding inh	Six1-Eya2 inh	BAZ2B inh
COc1ccc(-c2c(C(=O)c3ccccc3)[nH]c(N)c2C(=O)c2ccc(Br)cc2)cc1OC	-1	/	/	/	-28	/
COc1ccc(CNc2nc(-c3ccco3)nn2C(=O)c2ccccc2C)cc1	/	?	-20%	-5%	/	-11%
COc1ccc(-c2cc(C(=O)OCc3ccccn3)c3ccccc3n2)cc1	-13	?	20µM*	205%	43	?
COC(=O)N/N=C/c1cc(N=Nc2ccccc2)ccc1O	-10	/	-19%	0%	-10	-36%
Cc1cc(N=Nc2ccccc2)c(NCC(O)C(O)C(O)CO)cc1C (stereo not given)	?	20µM*	45µM*	?	?	16µM*
CC(=O)c1sc(NC(=O)CCS(=O)(=O)c2ccccc2)nc1C	-30	51%	-5%	24%	-20	-14%
COc1ccc(OC)c(-n2c(-c3cccc(S(=O)(=O)N(C)C)c3)n[nH]c2=S)c1	-3	2.5µM*	?	-19%	0	/
Cc1nc(SCC(=O)Nc2nc3ccccc3s2)c(C#N)c(C)c1C	9	10µM*	3%	42%	3	-1%
Cc1cccc(-n2c(=O)c3c(c4cc(C)ccc4n3C)n(CC(=O)Nc3ccc(C)cc3C)c2=O)c1	/	1%[59 µM]	2%	44%	/	0%
CCN(c1ccccc1)c1cc2ccccc2c(=O)[nH]1	-2	?	18µM*	-7%[57 µM]	-3	-21%
Nc1ccccc1C(=O)C[C@H](N)C(=O)O	4	2%[59 µM]	18µM*	2%	-3	/
COC(=O)c1c(C)[nH]c(C=Nc2ccc(OC)cc2)c1C	0	-44%	-32%	3%	-3	-29%
CCNc1ccc(S(=O)(=O)NCCN(C)C)cc1[N+](=O)[O-]	/	-4%	0%	9%	3	/
C=CCOc1cccc(C2/C(=C(/O)c3ccc4c(c3)CC(C)O4)C(=O)C(=O)N2CCN2CCOCC2)c1 (stereo not given)	0	50µM*	-12%	11%	2	-22%[57.1 µM]
N#Cc1c(NC(=S)NC(=O)c2ccccc2)sc2c1CCCCC2	/	/	-35%	?	/	/
COC(=O)CCCCC(=O)C1C(=O)CC(C)(C)C(C(=O)OC)C1=O (stereo not given)	3	?	?	17%	4	-1%
COc1ccc(NC(=O)Cn2nnc(C(=O)NCc3ccc4c(c3)OCO4)c2N)cc1	-13	-4%	-11%	11%	5	-2%
CCCCNC(=O)Nc1ccccc1C(=O)NCCC	12	17%[59 µM]	-9%	25%	2	-3%
CCN1C(=O)[C@H]2[C@@H](c3ccc(OC)cc3)N[C@]3(CCCN(CCC(C)C)C3=O)[C@H]2C1=O	2	/	/	/	14	/

Screens from PubChem.
